# Results as given in PubChem BioAssay (NCI).
# This is part of a sample that, as a whole, favours compounds with a hit. Of some 83,000 tested, about 20% had one in any assay.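 Testing used 96-well plates and a 48-hour single-concentration exposure. Example: -40 means 40% of the starting cells died.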 A number with no mark means an inactive call. Calls of active or inactive are those of the source. How the source made its calls: active means growth percent below 10; inactive means the rest.
# Experiments:
# Experiment in all cases: NCI-60 one-dose screen, 48 h (100 = growth as untreated, 0 = no growth, -100 = all killed)
# Conditions in all cases: 10 µM unless noted
# NCI-H23 lung = tested on: NCI-H23 lung
# NCI-H226 lung = tested on: NCI-H226 lung
# NCI-H322M lung = tested on: NCI-H322M lung
# HOP-62 NSCLC = tested on: HOP-62 NSCLC
# NCI-H460 lung = tested on: NCI-H460 lung
# HOP-92 NSCLC = tested on: HOP-92 NSCLC
# NCI-H522 lung = tested on: NCI-H522 lung
# 786-0 renal = tested on: 786-0 renal
# COLO 205 colon = tested on: COLO 205 colon
# DU-145 prostate = tested on: DU-145 prostate
# K-562 leukemia = tested on: K-562 leukemia
# MALME-3M melanoma = tested on: MALME-3M melanoma
# MDA-MB-231 breast = tested on: MDA-MB-231 breast
# RXF 393 renal = tested on: RXF 393 renal
# SF-268 CNS = tested on: SF-268 CNS
# SF-295 CNS = tested on: SF-295 CNS
# SF-539 CNS = tested on: SF-539 CNS
# UACC-257 melanoma = tested on: UACC-257 melanoma
# M14 melanoma = tested on: M14 melanoma
# A549/ATCC NSCLC = tested on: A549/ATCC NSCLC
Compound,growth (NCI-H23 lung),growth (NCI-H226 lung),growth (NCI-H322M lung),growth (HOP-62 NSCLC),growth (NCI-H460 lung),growth (HOP-92 NSCLC),growth (NCI-H522 lung),growth (786-0 renal),growth (COLO 205 colon),growth (DU-145 prostate),growth (K-562 leukemia),growth (MALME-3M melanoma),growth (MDA-MB-231 breast),growth (RXF 393 renal),growth (SF-268 CNS),growth (SF-295 CNS),growth (SF-539 CNS),growth (UACC-257 melanoma),growth (M14 melanoma),growth (A549/ATCC NSCLC) [%]
Cc1ccc(/C=C/C(=O)c2ccc(NC(=O)CSc3nc4c([nH]3)c(=O)n(C)c(=O)n4C)cc2)c(C)c1,57.9%,47.2%,71.3%,20.4%,24.5%,-35.2% (active),32.5%,36%,84.8%,40.1%,55.9%,58.7%,5.32% (active),-3.94% (active),46.2%,47.6%,55.1%,62%,56.8%,–
CCCCCn1sc(=O)n(Cc2ccc(CNC(=O)OCc3ccc4c(Cl)cc(Cl)c(O)c4n3)cc2)c1=O,73.2%,65.8%,55.7%,41.7%,27.1%,76.2%,66.1%,61.2%,–,63.9%,45.8%,70.4%,75.6%,32.5%,66.6%,35.1%,77.1%,87.9%,58.8%,49.7
COc1ccc(C2=NN(C(C)=O)C(c3ccc(Oc4ccnc5cc(Cl)ccc45)c(OC)c3)C2)cc1 (centres undefined),65.9%,-0.374% (active),26.7%,27.6%,30.7%,-1.54% (active),46.8%,23.9%,–,59.8%,68.6%,52.8%,41.9%,23%,76%,49.5%,2.73% (active),70.5%,71.8%,44.6
CN1CCN(Cc2cc(NC(=O)c3cccc(C#Cc4cccc5[nH]nc(N)c45)c3)cc(C(F)(F)F)c2)CC1,41.3%,24.6%,35.9%,42.4%,-20.9% (active),-28.4% (active),20.9%,24.9%,–,33.9%,-42.3% (active),-54.7% (active),-31% (active),-9.77% (active),40.5%,26.3%,-55.6% (active),57.8%,-53.1% (active),27.9
COc1ccc(C2=C/C(=C\c3ccc(Cl)cc3)C(=O)N2/N=C/c2ccc(Cl)cc2)cc1,103%,93.1%,89.7%,97.8%,106%,72.8%,73.9%,103%,–,105%,89.2%,96.4%,88.8%,99.3%,92.6%,100%,101%,88.7%,100%,80.7
COc1ccc(Cn2cc(C(=O)N=Nc3c(O)[nH]c4c(Cl)cccc34)nn2)cc1,99.3%,102%,101%,110%,99.7%,105%,84%,106%,114%,105%,89.2%,99.7%,98.5%,109%,94.7%,109%,108%,92.9%,106%,–
COc1ccc(-c2cc(-c3cc(OC)c(OC)c(OC)c3)c(C#N)c(=O)n2CCCCCC(=O)NO)cc1,97.3%,92.2%,95.7%,102%,96.6%,88.5%,89.5%,101%,120%,92.5%,83%,97.8%,75.9%,92.9%,91.6%,91.2%,90.4%,99.6%,99.5%,–
C=CCn1c(SCC(=O)Nc2ccc(C(=O)/C=C/c3ccc(OC)cc3)cc2)nnc1-c1ccccc1,94.2%,90.3%,89%,91.6%,103%,86%,80.7%,73.3%,101%,93.8%,91.5%,88.2%,76.2%,115%,80.9%,90.4%,98.2%,104%,81.5%,–
CCCCC(=O)Nc1ncc(Cc2ccccc2Cl)s1,69.4%,63.4%,86.8%,42.7%,51%,51.3%,19.9%,50%,–,67.2%,24.8%,52.1%,53.3%,31.3%,69.6%,45.7%,39.2%,55.3%,21.8%,40.9
CC1COCC(C)N1C1=C(Cl)C(=O)c2ccccc2C1=O (centres undefined),63%,97.3%,94%,99.2%,104%,53.4%,36.3%,102%,–,97.9%,0.947% (active),75.3%,67.4%,61.3%,90.8%,102%,104%,37.1%,80.6%,97.1
Cc1nc2ccccc2c(/C=C/c2ccc(C(F)(F)F)cc2)c1C(=O)/C=C/c1ccccc1,-12.9% (active),-0.692% (active),20.5%,-34.8% (active),-74.9% (active),16.5%,-61.9% (active),-14.1% (active),-54.6% (active),-43.6% (active),4.16% (active),-65.2% (active),-39.9% (active),-82.9% (active),33.4%,-45.3% (active),-83.6% (active),-25.5% (active),-25.9% (active),–
CN(Cc1cnc2nc(N)nc(N)c2n1)c1c(Cl)cc(C(=O)NC(CCC(=O)O)C(=O)O)cc1Cl (centres undefined),25.8%,67.5%,31.2%,23.8%,20.2%,15.4%,24.5%,12.7%,53%,23.8%,21.6%,68.5%,68%,30.9%,28.4%,2.98% (active),21.4%,33.8%,21.3%,–
CCCCCCCCn1ccc2cc(NC(=O)Cn3cc(CN4CCC(C)CC4)nn3)ccc21,79.4%,69.9%,28.6%,72.4%,-70.2% (active),21.8%,18.7%,0.91% (active),-74.4% (active),42.3%,-25.6% (active),-70.5% (active),9.71% (active),24.8%,32.8%,-74.3% (active),11.5%,-35.8% (active),-65.2% (active),–
NC(=O)c1c(NC(=O)c2ccc(Cl)cc2)sc2c1CCC(=O)C2,51.6%,97.8%,94%,106%,100%,77.4%,7.79% (active),94.3%,75.9%,98.6%,13.9%,92.7%,86.3%,56.7%,47.5%,96.2%,43.2%,91.6%,51.5%,–
Cc1cc(N2CCN(C)CC2)nc(NCc2cc(Nc3ccnc4cc(Cl)ccc34)ccc2F)n1,25.4%,40.1%,8.43% (active),-14.2% (active),-54.3% (active),5.13% (active),-8.53% (active),-26.9% (active),-61.6% (active),10.5%,2.5% (active),-76.6% (active),-56.5% (active),-70.9% (active),8.21% (active),-70.1% (active),-83.4% (active),-73.5% (active),-65% (active),–
C#CCn1cnc2c(Nc3cccc(NC(=O)CCl)c3)ncnc21,38.1%,51.4%,81.1%,43.5%,21.8%,35.3%,-19.1% (active),49.2%,18.6%,43.6%,13.2%,34.4%,18.4%,54.6%,35.3%,59.7%,45.4%,28.4%,24.4%,–
